Assay [1] deals with Hepatitis C virus NS3 helicase. Nature of the assay: blockers of NS3h binding to ssDNA – biochemical, fluorescence polarization, LOPAC1280 library, primary screen (AID 687035; in the data active = inhibition above about 37%). Conditions: Purified HCV NS3 helicase, Cy5-dT15 ssDNA binding fluorescence polarization; stronger effect = higher value; concentration not given here. For orientation: In fluorescence polarisation assays a small probe gives low polarisation when free and higher when bound to something large.

The nature of assay [2]: compounds altering Cy5-DNA-NS3h complex signal – biochemical, LOPAC1280, artefact control for HCV NS3 helicase inhibitor project (AID 687037). The settings on record: Cy5-DNA-NS3h complex fluorescence interference counterscreen. (The purpose of a counterscreen is to sort out artefacts and off-target activity.)
Assay [3] is described as follows: blockers of cellular phospholipid synthesis – cell-based, LOPAC library, screen 4, primary screen (AID 1347384). The settings on record: animal cells, phospholipid biosynthesis inhibition screen; at 10 µM.
Assay [4] in a line: compounds altering circadian rhythm period length – cell-based, LOPAC library, luminescence reporter (AID 2774).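 Also: values are relative to mean of DMSO wells on each plate.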 Conditions: circadian reporter cells, at 7 µM, actives lie on both sides.
Assay [5] is described as follows: blockers of polyQ-driven CASP3 activation – cell-based (AID 1583). Conditions: polyglutamine-induced caspase-3 activation, cell assay; stronger effect = higher value;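 tested at 10 µM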.
Assay [6] is described as follows: yeast 75Q aggregation reduction – 75Q-TubU reporter (AID 1593). The settings on record: Yeast 75Q polyglutamine aggregation reporter.
Assay [7] in a line: restoration of touch response, mutant HTT neurons – whole organism, C. elegans mechanosensory neurons, N-terminal huntingtin (AID 1599). Conditions: C. elegans polyQ-huntingtin mechanosensory neurons, stronger effect = higher value.
Assay [8] can be described thus: blockers of cytochrome c efflux from mitochondria – biochemical, purified mitochondria (AID 1603).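 Also: mouse liver mitochondria challenged with calcium chloride; signal normalized to the plate average as 100%.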 The settings on record: stronger effect = lower value.
Assay [9] is described as follows: polyglutamine aggregate formation blockers (AID 1604). The settings on record: polyglutamine-induced protein aggregation inhibition assay; stronger effect = higher value; tested at 2.5 µM.
Assay [10] can be described thus: glutamate transport activators, MN-1 cells, MN-1 cell line (AID 1612).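 Also: tested at 1 µM final; 0% = mean of DMSO vehicle wells on each plate; positive means more glutamate uptake than control and negative means less.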 The settings on record: MN-1 motor neuron cells, stronger effect = higher value.
A short description of assay [11]: 75Q-TubH aggregate inhibition, S. cerevisiae, yeast (AID 1616). The settings on record: S. cerevisiae 75Q-TubH polyglutamine aggregation suppression; stronger effect = higher value.
Assay [12] concerns Hepatitis C virus NS3 helicase. Nature of the assay: blockers of NS3h binding to DNA – biochemical, fluorescence polarization, NIH Clinical Collection, primary screen (AID 743270). Conditions: NS3 helicase binding to Cy5-dT15 DNA, stronger effect = higher value, concentration not given here.
The target of assay [13] is Single-stranded DNA-binding protein (Escherichia coli (strain K12)) (UniProt P0AGE0). The assay can be described thus: SSB-ssDNA binding inhibitors – biochemical, fluorescence polarization, NIH Clinical Collection, counter-screen for HCV NS3 helicase inhibitor project (AID 743271; in the data active = inhibition above about 28%). The settings on record: E. coli SSB-DNA binding, stronger effect = higher value, concentration not given here.

Assay [14] can be described thus: compounds distorting NS3 helicase fluorescence signal – biochemical, NIH Clinical Collection, artefact control for HCV NS3 helicase inhibitor project (AID 743272).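 Also: HCV NS3 helicase with a Cy5 labelled single stranded DNA probe.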 Conditions: fluorescence interference counterscreen, HCV NS3 helicase assay; stronger effect = lower value.
Assay [15] has as its system F380Y. Nature of the assay: BK channel mutant inhibitors and activators – cell-based, U2OS BacMam, thallium flux, beta subunits, selectivity assay, profiling panel (AID 1259406;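 active = thallium flux through the channel raised or lowered by more than 3 SD from vehicle-only wells, actives on both sides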;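 also: initial slope of Thallos dye fluorescence rise after thallium is added; log ratio against the mean of 0.3% DMSO vehicle wells on the same plate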). The settings on record: U2OS BacMam BK variants, at 30 µM.
Assay [16] relates to F380Y/beta2Delta. The assay is described as above. Conditions: U2OS BacMam BK variants, at 30 µM.
In assay [17] the target is Calcium-activated potassium channel subunit alpha-1 (Homo sapiens) + Leucine-rich repeat-containing protein 26 (Homo sapiens) (UniProt Q12791+Q2I0M4). Described as above. The settings on record: U2OS BacMam BK variants, F380Y/Slo1WT/gamma1, at 30 µM.
Assay [18] deals with R275C. The assay is described as above. Conditions: U2OS BacMam BK variants, at 30 µM.
Assay [19] concerns R275C/beta1. The assay is described as above. Conditions: U2OS BacMam BK variants, at 30 µM.
The subject of assay [20] is R275C/beta2Delta. The description is as above. Conditions: U2OS BacMam BK variants, at 30 µM.

The values below come from PubChem BioAssay.

For some assays here: Measured potencies and affinities stand elsewhere. The source made the active and inactive calls. Unless noted, no rule for the calls is given here.

Calcium-activated potassium channel subunit alpha-1 (Homo sapiens) + Leucine-rich repeat-containing protein 26 (Homo sapiens), sequence (Q2I0M4 whole entry, looked up, one chain of several): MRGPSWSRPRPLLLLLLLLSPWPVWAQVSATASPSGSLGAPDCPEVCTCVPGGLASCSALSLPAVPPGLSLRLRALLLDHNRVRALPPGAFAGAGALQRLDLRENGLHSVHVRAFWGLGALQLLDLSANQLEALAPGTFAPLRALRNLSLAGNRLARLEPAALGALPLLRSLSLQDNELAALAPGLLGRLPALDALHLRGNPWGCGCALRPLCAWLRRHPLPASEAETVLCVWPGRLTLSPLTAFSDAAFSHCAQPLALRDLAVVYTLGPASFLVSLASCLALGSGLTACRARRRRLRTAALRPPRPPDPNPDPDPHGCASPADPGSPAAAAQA

As for `NC1=NCC2c3ccccc3Cc3ccccc3N12` (configuration not stated), in assay [1], the inhibition (commonly the relative decrease from the control value, in per cent) is -2% (inactive). For the same compound, the fluorescence ratio (interference) in assay [2] was 1 (inactive). The compound was classed as inactive in assay [3].
Turning to `CCc1cccc(N(C)C(N)=Nc2cccc3ccccc23)c1`, in assay [4], the period change was -0.08 h (inactive). In addition, in assay [1], the inhibition was 1% (inactive). Further, the fluorescence ratio (interference) in [2] is 1 (inactive). Further, in [3], the result was inactive.
For the compound `CN1CCN(C2Cc3ccccc3Sc3ccc(Cl)cc32)CC1` (configuration not stated), the period change in [4] was 0.285 h (inactive). In addition, in assay [1], the inhibition was -1% (inactive). Moreover, in [2], the fluorescence ratio (interference) is 1 (inactive). Further, the call in assay [3] was inactive.
As to `O=C(O)CCC(=O)OC[C@@H](NC(=O)C(Cl)Cl)[C@H](O)c1ccc([N+](=O)[O-])cc1`, in assay [5], the inhibition was 29.9%. In assay [6], the score stood at 1.53. The same compound registered a rescue above control in assay [7] of -1.33. The cytochrome c release ratio in assay [8] was 0.7. The inhibition of aggregation in assay [9] is 74.7%. Further, the glutamate uptake change in assay [10] came to 7.22%. In assay [11], the aggregation suppression score came to 1.43.
As to `CNS(=O)(=O)CCc1ccc2[nH]cc(C3CCN(C)CC3)c2c1`, in assay [3], the outcome was inactive.
With `O=C(CCCN1CCC(O)(c2cccc(C(F)(F)F)c2)CC1)c1ccc(F)cc1`, in [4], the period change is 0.235 h (inactive). Besides, the inhibition in assay [1] is -3% (inactive). In addition, the fluorescence ratio (interference) in assay [2] was 1 (inactive). Also, the compound was called inactive in assay [3].
As for `Cc1ccc(O)cc1`, the inhibition in assay [5] came to 26.8%. Further, the score in assay [6] stood at 0.73. The compound also showed a rescue above control in assay [7] of -1.33. Besides, in assay [8], the cytochrome c release ratio turned out to be 0.32. In addition, in assay [9], the inhibition of aggregation was determined as 83.3%. Besides, the glutamate uptake change in assay [10] is 1.82%. In assay [11], this compound showed an aggregation suppression score of 1.04.
`CCCC(=O)Nc1ccc(OCC(O)CNC(C)C)c(C(C)=O)c1` (configuration not stated): the inhibition was -2.9% in [5], -3.18% (inactive) in assay [12] and -5.82% (inactive) in [13]. In assay [6], this compound gave a score of 1.34. This compound yielded a rescue above control in assay [7] of -8.24. Also, the cytochrome c release ratio in assay [8] turned out to be 0.94. The compound further yielded an inhibition of aggregation in [9] of 0%. The glutamate uptake change in assay [10] is -19.3%. This compound gave an aggregation suppression score in [11] of 1.28. Moreover, the fluorescence ratio in [14] was 1.03 (inactive). Besides, the log fold change Tl+ flux is -0.0134 (inactive) in assay [15]; -0.0305 (inactive) in assay [16]; 0.00552 (inactive) in assay [17]; -0.005 (inactive) in assay [18]; -0.0201 (inactive) in assay [19]; -0.0513 (inactive) in [20].
Regarding `CCn1cc(C(=O)O)c(=O)c2ccc(C)nc21`, the figures for the inhibition in [5], in assay [12] and in assay [13] were 1.35%, -0.45% (inactive) and -2.76% (inactive), respectively. This compound also displayed a score in assay [6] of 0.74. The rescue above control in assay [7] is -12.9. Further, the cytochrome c release ratio in [8] came out at 0.84. Besides, the inhibition of aggregation in assay [9] is 54.5%. Moreover, in assay [10], the glutamate uptake change was -15.5%. In assay [11], this compound registered an aggregation suppression score of 0.277. In assay [14], the fluorescence ratio is 0.97 (inactive). The compound was classed as inactive in assay [3]. Further, the log fold change Tl+ flux in [15] was 0.0464 (inactive); in assay [16], 0.0152 (inactive); in [17], 0.0259 (inactive); in [18], -0.0165 (inactive); in assay [19], 0.0366 (inactive); in assay [20], 0.000751 (inactive).
With `COC(=O)C1=C(C)NC(C)=C(C(=O)OC)C1c1ccccc1[N+](=O)[O-]`, the inhibition in assay [5] is 28.5%; in [1] it was -1% (inactive); in [12] it was -1.19% (inactive); in [13], 1.44% (inactive). Also, in assay [6], the score was determined as 0.82. The compound also displayed a rescue above control in [7] of 8.1. In assay [8], the cytochrome c release ratio is 0.98. In assay [9], this compound came in with an inhibition of aggregation of 15.2%. The glutamate uptake change in assay [10] is -6.86%. The same compound yielded an aggregation suppression score in assay [11] of 0.369. The period change in [4] is -0.175 h (inactive). The fluorescence ratio (interference) in assay [2] was 1 (inactive). In addition, in assay [14], the fluorescence ratio was 0.9 (inactive). Further, the compound was classed as inactive in assay [3].
